Data taken from publication PMC7862700, “An all-to-all approach to the identification of sequence-specific readers for epigenetic DNA modifications on cytosine”.

Legend:
Experiment in all cases: DAPPL (digital affinity profiling via proximity ligation, sequencing); 10 mM Tris-HCl pH 7.5, 50 mM NaCl, 1 mM DTT, 4% glycerol, room temperature, 30 min; GST-TFs on glutathione beads, 16-mer random dsDNA library, 0.1% formaldehyde crosslink after washing; high values mean tight binding
[1] = biological target: T1, FEV (Homo sapiens, UniProt Q99581 1-238); conditions: protein: recombinant; tags: N-terminal GST; dsDNA, one strand shown
T1 sequence: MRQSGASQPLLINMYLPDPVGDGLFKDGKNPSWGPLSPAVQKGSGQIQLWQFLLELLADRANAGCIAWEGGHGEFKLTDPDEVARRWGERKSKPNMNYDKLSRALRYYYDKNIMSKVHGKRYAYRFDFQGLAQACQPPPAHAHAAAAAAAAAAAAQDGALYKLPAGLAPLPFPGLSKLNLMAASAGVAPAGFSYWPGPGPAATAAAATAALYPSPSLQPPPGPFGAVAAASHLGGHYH
Procedure, shortened: (§1)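 Sequencing on an Illumina NextSeq500 followed washing, crosslinking with 0.1% formaldehyde, proximity ligation (BsaI/T4 ligase, 1 h, 37 °C) and PCR amplification of pools that had been incubated for 30 min at room temperature with 200 nmole of a random double-stranded 16-mer DNA library in Tris/NaCl/DTT/glycerol buffer. Each pool held DNA-barcoded human transcription factors, expressed in yeast as GST fusions and captured on glutathione beads, plus a tag-only sample. Binding signal is a hexamer's read frequency for a factor divided by its frequency in the tag-only sample.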

[2] = biological target: ETV5 (Homo sapiens, UniProt P41161 1-510); conditions: protein: recombinant; tags: N-terminal GST; dsDNA, one strand shown
Sequence of ETV5 (P41161 whole entry): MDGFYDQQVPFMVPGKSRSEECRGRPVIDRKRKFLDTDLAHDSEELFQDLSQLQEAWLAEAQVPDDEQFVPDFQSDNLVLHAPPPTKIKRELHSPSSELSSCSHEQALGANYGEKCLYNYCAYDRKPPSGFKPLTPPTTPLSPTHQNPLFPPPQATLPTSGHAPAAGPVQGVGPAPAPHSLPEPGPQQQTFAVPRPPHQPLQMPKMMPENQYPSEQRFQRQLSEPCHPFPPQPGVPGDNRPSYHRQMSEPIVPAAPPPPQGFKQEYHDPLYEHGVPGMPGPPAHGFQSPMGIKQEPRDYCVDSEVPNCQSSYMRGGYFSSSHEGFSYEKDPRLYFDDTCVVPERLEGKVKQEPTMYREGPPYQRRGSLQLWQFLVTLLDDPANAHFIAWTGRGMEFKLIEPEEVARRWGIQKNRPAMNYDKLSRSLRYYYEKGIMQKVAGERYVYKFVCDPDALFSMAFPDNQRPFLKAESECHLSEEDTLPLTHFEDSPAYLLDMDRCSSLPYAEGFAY
Procedure, shortened: as §1

[3] = biological target: HSF1 (Homo sapiens, UniProt Q00613 1-529); conditions: protein: recombinant; tags: N-terminal GST; chain copies: 3; dsDNA, one strand shown
Sequence of HSF1 (Q00613 whole entry): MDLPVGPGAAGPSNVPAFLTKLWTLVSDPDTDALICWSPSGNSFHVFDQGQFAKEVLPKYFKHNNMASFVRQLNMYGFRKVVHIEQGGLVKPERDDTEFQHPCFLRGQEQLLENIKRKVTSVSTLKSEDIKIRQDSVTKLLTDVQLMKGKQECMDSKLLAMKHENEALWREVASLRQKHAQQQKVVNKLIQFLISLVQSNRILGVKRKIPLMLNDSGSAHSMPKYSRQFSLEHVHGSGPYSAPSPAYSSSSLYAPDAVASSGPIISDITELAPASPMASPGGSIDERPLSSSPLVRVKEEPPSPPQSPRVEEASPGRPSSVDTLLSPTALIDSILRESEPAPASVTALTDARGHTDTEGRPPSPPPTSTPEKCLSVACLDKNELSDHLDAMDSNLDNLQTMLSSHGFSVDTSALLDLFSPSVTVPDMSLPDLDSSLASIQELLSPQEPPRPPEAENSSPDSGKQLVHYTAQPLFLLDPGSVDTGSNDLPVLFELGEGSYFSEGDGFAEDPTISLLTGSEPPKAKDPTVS
Procedure, shortened: as §1

[4] = biological target: T2, SPIC (Homo sapiens, UniProt Q8N5J4 1-248); conditions: protein: recombinant; tags: N-terminal GST; dsDNA, one strand shown
T2 sequence: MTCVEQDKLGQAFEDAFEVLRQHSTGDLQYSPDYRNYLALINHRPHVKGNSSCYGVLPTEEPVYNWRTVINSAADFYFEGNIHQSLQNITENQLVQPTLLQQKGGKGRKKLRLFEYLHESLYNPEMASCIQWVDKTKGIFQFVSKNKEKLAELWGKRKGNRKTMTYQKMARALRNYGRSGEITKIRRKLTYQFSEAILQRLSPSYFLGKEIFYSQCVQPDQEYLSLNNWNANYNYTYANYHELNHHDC
Procedure, shortened: as §1

[5] = biological target: ELF4 (Homo sapiens, UniProt Q99607 1-663); conditions: protein: recombinant; tags: N-terminal GST; dsDNA, one strand shown
Sequence of ELF4 (Q99607 whole entry): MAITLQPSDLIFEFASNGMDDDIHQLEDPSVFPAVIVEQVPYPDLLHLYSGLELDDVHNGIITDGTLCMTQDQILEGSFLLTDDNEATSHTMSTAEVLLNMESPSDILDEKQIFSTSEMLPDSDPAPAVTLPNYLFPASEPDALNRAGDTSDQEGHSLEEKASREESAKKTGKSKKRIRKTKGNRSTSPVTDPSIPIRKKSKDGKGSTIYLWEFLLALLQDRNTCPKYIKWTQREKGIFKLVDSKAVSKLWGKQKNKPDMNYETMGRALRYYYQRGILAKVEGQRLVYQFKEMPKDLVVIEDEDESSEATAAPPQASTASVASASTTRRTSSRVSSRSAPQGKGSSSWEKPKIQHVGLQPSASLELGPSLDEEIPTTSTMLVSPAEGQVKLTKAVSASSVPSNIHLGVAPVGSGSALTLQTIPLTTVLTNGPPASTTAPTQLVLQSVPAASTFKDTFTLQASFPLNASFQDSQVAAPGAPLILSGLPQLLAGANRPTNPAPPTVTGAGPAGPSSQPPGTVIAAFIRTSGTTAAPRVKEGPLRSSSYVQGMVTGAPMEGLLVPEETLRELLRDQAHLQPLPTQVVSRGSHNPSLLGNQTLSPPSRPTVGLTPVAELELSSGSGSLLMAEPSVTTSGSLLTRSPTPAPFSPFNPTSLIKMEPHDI
Procedure, shortened: as §1

[6] = biological target: T3, ELK4 (Homo sapiens, UniProt P28324-2 1-405); conditions: protein: recombinant; tags: N-terminal GST; dsDNA, one strand shown
T3 sequence: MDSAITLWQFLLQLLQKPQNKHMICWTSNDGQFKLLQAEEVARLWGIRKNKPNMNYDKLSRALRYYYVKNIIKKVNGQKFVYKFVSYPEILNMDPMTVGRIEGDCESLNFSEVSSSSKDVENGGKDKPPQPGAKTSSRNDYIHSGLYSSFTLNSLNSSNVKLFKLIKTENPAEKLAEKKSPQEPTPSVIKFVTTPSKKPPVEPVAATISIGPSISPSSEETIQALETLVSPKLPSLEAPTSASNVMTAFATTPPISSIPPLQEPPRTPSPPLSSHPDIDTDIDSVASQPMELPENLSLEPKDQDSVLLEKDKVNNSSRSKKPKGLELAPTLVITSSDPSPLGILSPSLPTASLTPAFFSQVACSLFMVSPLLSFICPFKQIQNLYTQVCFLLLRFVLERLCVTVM
Procedure, shortened: as §1

[7] = biological target: T4, ETV2 (Homo sapiens, UniProt O00321 1-342); conditions: protein: recombinant; tags: N-terminal GST; dsDNA, one strand shown
T4 sequence: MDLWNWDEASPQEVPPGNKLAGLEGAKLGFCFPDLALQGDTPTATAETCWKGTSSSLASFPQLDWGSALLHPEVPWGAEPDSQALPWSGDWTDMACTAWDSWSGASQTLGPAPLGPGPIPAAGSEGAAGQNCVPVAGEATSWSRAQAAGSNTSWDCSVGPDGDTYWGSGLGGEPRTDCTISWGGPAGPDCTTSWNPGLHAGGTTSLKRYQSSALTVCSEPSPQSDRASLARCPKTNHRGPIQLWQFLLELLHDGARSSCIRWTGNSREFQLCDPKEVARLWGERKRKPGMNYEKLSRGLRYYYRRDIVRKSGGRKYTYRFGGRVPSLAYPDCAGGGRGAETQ
Procedure, shortened: as §1

[8] = biological target: T5, ELF3 (Homo sapiens, UniProt P78545 1-371); conditions: protein: recombinant; tags: N-terminal GST; dsDNA, one strand shown
T5 sequence: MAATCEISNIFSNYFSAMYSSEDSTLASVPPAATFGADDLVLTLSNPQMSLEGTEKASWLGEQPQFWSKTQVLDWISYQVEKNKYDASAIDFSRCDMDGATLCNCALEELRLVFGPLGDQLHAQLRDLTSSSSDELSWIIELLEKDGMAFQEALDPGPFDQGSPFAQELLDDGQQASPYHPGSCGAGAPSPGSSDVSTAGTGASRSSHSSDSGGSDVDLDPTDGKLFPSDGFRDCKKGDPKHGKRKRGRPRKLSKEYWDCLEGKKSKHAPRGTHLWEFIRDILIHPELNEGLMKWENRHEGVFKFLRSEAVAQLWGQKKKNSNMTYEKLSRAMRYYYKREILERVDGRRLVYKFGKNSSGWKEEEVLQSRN
Procedure, shortened: as §1

[9] = biological target: ETV1 (Homo sapiens, UniProt P50549 1-477); conditions: protein: recombinant; tags: N-terminal GST; dsDNA, one strand shown
Sequence of ETV1 (P50549 whole entry): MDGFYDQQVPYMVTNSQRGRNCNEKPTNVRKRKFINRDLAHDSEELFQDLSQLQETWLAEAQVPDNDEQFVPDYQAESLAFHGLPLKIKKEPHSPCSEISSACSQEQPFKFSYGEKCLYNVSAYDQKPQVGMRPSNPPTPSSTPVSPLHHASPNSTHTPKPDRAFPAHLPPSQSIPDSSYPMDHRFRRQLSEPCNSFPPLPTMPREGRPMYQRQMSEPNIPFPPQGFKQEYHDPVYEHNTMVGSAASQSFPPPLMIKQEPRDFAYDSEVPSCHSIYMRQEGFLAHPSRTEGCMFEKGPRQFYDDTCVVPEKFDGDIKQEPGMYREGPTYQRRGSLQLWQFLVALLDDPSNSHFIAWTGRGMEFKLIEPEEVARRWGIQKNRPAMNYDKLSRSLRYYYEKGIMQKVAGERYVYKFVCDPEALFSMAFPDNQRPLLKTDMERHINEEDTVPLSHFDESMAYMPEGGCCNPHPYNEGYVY
Procedure, shortened: as §1

[10] = biological target: T6, ERF (Homo sapiens, UniProt P50548 1-548); conditions: protein: recombinant; tags: N-terminal GST; dsDNA, one strand shown
T6 sequence: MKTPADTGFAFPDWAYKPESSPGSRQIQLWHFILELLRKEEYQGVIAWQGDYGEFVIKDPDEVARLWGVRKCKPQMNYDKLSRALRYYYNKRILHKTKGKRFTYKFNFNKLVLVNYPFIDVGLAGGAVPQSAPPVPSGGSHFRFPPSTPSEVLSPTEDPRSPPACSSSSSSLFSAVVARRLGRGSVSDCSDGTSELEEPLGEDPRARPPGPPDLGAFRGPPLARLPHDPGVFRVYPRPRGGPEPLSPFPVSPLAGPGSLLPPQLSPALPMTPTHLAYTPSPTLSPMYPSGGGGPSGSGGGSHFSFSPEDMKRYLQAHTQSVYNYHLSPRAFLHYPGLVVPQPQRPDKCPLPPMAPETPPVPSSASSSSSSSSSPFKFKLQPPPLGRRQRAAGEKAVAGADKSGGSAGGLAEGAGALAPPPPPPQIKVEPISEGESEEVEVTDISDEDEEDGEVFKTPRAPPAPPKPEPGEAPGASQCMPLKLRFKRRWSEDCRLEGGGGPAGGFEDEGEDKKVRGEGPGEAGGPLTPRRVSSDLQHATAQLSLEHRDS
Procedure, shortened: as §1

[11] = biological target: T7, ETV3L (Homo sapiens, UniProt Q6ZN32 1-361); conditions: protein: recombinant; tags: N-terminal GST; dsDNA, one strand shown
T7 sequence: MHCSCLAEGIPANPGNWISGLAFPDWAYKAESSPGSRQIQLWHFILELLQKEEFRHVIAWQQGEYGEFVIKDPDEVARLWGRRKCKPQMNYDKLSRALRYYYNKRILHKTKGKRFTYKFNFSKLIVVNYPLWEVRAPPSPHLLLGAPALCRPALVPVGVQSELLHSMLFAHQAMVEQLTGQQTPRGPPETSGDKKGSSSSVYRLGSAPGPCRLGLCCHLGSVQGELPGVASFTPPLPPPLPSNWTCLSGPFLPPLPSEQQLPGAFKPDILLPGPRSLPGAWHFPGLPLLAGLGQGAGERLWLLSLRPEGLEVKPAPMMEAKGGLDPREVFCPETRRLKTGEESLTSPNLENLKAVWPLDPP
Procedure, shortened: as §1

[12] = biological target: T8, ETS2 (Homo sapiens, UniProt P15036 1-469); conditions: protein: recombinant; tags: N-terminal GST; dsDNA, one strand shown
T8 sequence: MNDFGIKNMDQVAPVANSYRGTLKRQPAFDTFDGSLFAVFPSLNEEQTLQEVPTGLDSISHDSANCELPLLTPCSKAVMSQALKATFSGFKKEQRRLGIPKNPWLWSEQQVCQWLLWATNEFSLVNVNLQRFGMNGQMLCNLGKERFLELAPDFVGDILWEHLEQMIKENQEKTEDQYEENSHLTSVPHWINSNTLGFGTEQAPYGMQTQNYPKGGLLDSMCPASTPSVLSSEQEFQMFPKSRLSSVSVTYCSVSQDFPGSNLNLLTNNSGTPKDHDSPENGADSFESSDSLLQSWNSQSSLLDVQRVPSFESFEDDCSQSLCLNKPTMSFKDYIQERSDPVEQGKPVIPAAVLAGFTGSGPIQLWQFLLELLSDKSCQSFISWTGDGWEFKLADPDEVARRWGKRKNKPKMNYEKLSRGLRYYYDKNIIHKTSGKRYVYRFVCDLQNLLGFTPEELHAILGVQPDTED
Procedure, shortened: as §1

[13] = biological target: T9, SPDEF (Homo sapiens, UniProt O95238 1-335); conditions: protein: recombinant; tags: N-terminal GST; dsDNA, one strand shown
T9 sequence: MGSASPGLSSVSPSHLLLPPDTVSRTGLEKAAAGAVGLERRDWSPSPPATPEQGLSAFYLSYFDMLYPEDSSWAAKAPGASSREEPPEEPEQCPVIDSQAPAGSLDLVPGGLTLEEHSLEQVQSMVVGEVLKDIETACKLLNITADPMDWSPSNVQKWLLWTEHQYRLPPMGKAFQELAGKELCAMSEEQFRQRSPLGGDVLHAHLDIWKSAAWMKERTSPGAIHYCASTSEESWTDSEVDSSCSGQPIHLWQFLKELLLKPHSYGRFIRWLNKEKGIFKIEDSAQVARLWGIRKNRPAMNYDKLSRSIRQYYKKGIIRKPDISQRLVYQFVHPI
Procedure, shortened: as §1

[14] = biological target: T10, ETV7 (Homo sapiens, UniProt Q9Y603 1-341); conditions: protein: recombinant; tags: N-terminal GST; dsDNA, one strand shown
T10 sequence: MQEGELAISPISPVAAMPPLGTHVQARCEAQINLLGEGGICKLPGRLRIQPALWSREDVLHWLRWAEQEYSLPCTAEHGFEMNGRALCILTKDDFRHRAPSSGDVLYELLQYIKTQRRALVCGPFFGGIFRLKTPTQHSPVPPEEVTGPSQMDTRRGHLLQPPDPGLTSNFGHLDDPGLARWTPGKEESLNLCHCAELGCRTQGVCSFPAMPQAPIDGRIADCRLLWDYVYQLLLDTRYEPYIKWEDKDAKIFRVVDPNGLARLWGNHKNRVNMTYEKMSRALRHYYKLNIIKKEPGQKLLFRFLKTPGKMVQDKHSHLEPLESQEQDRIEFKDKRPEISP
Procedure, shortened: as §1

[15] = biological target: T11, ELF5 (Homo sapiens, UniProt Q9UKW6-2 1-255); conditions: protein: recombinant; tags: N-terminal GST; dsDNA, one strand shown
T11 sequence: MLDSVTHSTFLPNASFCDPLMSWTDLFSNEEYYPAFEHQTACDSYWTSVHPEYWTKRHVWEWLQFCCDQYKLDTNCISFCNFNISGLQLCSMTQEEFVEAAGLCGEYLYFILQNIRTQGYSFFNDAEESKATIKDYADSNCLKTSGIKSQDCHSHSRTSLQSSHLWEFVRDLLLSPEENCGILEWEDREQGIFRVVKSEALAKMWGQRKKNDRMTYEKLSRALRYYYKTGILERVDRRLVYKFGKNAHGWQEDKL
Procedure, shortened: as §1

[16] = biological target: T12, ETV3 (Homo sapiens, UniProt P41162-2 1-143); conditions: protein: recombinant; tags: N-terminal GST; dsDNA, one strand shown
T12 sequence: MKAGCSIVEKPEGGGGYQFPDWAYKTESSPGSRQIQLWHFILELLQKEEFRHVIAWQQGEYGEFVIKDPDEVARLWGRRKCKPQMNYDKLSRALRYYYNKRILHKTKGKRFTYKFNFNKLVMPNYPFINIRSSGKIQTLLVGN
Procedure, shortened: as §1

[17] = biological target: ETV6 (Homo sapiens, UniProt P41212 1-452); conditions: protein: recombinant; tags: N-terminal GST; dsDNA, one strand shown
Sequence of ETV6 (P41212 whole entry): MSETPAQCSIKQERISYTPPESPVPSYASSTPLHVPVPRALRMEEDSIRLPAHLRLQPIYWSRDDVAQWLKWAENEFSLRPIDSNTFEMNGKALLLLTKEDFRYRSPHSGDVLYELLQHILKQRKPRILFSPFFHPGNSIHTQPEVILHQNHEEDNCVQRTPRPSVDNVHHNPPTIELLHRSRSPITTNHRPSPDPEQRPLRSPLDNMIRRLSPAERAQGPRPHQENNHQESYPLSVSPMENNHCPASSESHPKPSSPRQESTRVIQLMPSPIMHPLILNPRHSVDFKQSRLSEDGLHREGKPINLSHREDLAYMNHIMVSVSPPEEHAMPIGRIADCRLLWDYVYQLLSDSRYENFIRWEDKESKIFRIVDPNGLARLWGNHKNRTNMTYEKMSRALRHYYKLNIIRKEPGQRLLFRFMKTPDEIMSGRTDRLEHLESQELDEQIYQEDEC
Procedure, shortened: as §1

TGTACG
binding signal [1]: 1.2 fold enrichment (6-mer frequency, TF over GST control)
binding signal [2]: 1.23 fold enrichment (6-mer frequency, TF over GST control)
binding signal [3]: 1.01 fold enrichment (6-mer frequency, TF over GST control)
binding signal [4]: 1.23 fold enrichment (6-mer frequency, TF over GST control)
binding signal [5]: 1.2 fold enrichment (6-mer frequency, TF over GST control)
binding signal [6]: 1.34 fold enrichment (6-mer frequency, TF over GST control)
binding signal [7]: 1.13 fold enrichment (6-mer frequency, TF over GST control)
binding signal [8]: 1.13 fold enrichment (6-mer frequency, TF over GST control)
binding signal [9]: 1.24 fold enrichment (6-mer frequency, TF over GST control)
binding signal [10]: 1.14 fold enrichment (6-mer frequency, TF over GST control)
binding signal [11]: 1.2 fold enrichment (6-mer frequency, TF over GST control)
binding signal [12]: 1.17 fold enrichment (6-mer frequency, TF over GST control)
binding signal [13]: 1.29 fold enrichment (6-mer frequency, TF over GST control)
binding signal [14]: 1.09 fold enrichment (6-mer frequency, TF over GST control)
binding signal [15]: 1.14 fold enrichment (6-mer frequency, TF over GST control)
binding signal [16]: 1.1 fold enrichment (6-mer frequency, TF over GST control)
binding signal [17]: 1.18 fold enrichment (6-mer frequency, TF over GST control)
